# Screens (PubChem BioAssay)
# Shown are actives, neighbours in structure and some others; about 18% of the full set was active somewhere.
# VP16 counter – Gal4-VP16 reporter inhibition counter-screen. Potency, µM (highest dose often 53.6 µM), without a hit: at the top dose activity, negative = inhibition, hits mostly inhibitors. 310,000 compounds, 3.5% hits. Drosophila S2 Gal4-VP16 UAS-luciferase, luminescence, 20 h. AID 2546;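 also: Gal4-VP16 expression switched on by copper sulfate through the metallothionein promoter; potency is read from the fitted curve at half-maximal effect; nearly all actives have a fitted effect of over 50% in size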
# DT40 TDP1 CPT – growth inhibition of DT40 Tdp1-/-;hTDP1 cells with camptothecin (screen for TDP1 inhibitors) | chicken DT40 Tdp1-/-;hTDP1 cells + 20 nM CPT, ATP luminescence, 48 h | Potency, µM (top dose mostly 46.2 µM), for inactives: at the top dose activity change, negative = growth inhibition, most hits filed as inhibitors | 420,000 compounds, 12% hits | AID 686979; also: potency is read from the fitted curve at half-maximal effect; nearly all actives have a fitted effect of over 55% in size
#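 Cell growth measured by CellTiter-Glo luminescence after a minimum 48 h, 37 C compound exposure with 20 nM CPT in Tdp1-knockout DT40 cells stably expressing hTDP1, seeded 400/well; qHTS titration format.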
# LDHA block – inhibitors of human lactate dehydrogenase A; purified LDHA, NADH/diaphorase-resazurin fluorescence; active compounds read low; P00338; AID 1347041; activity change, % (values are at about 110 or 230 µM); 480,000 compounds, 0.15% hits; in the data active = activity change below about -30%; inconclusive = mostly about -25% to -30%;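 also: plate controls were DMSO wells for no effect and wells without enzyme for full effect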
#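 LDH5 2 nM; NADH 0.06 mM, pyruvate 0.2 mM; 200 mM Tris pH 7.4, EDTA, Tween-20; 5 min RT. Detection: diaphorase 0.133 mg/mL + resazurin 37 µM, fluorescence ex540/em590 at 0 and 20 min; normalized to enzyme-free and DMSO wells.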
# IL1B secr inh – inflammasome signaling inhibition, IL-1 beta readout; THP-1 LPS/ATP IL-1B secretion, AlphaLISA, 16 h; active compounds read low; activity change, % at 57.5 µM; 360,000 compounds, 4.7% hits; in the data active = activity change below about -50%; inconclusive = mostly about -30% to -49%
#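 THP-1 cells pretreated 1 hr with compounds (up to 57.5 uM final), then stimulated with LPS (250 ng/mL final) plus ATP (1.25 mM final); secreted IL-1B measured by AlphaLISA after 16 hr, decreased signal indicating inhibition.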
# RORgamma inh – blocks mouse ROR gamma transcriptional activity | P51450 | Drosophila S2 Gal4-RORgamma UAS-luciferase reporter, 20 h | Potency, µM (series often up to 53.6 µM), for inactives: at the top dose activity change, negative = inhibition, usual class: inhibitors | 310,000 compounds, 5.4% hits; also: potency is read from the fitted curve at half-maximal effect; nearly all actives have a fitted effect of over 60% in size
# Target sequence (P51450 whole entry, looked up, the tested form may be a part): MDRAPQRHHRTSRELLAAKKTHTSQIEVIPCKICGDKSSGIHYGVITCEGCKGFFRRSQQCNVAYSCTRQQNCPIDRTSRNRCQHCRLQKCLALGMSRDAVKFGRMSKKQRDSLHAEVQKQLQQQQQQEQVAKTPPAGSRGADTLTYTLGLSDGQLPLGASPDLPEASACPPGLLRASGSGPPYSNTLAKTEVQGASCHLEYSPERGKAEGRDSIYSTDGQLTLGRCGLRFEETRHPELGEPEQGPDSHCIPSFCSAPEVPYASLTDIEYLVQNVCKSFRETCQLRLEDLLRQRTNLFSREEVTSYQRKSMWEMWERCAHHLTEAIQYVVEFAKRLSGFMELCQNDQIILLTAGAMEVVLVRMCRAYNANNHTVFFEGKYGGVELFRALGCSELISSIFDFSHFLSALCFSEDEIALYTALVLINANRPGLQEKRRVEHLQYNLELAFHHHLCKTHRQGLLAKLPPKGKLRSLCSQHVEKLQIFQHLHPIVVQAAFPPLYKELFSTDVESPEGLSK
#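 Read-out: Photinus luciferase luminescence; inhibitors lower reporter signal. Insect Schneider cells with Gal4-ROR gamma fusion under metallothionein promoter, UAS reporter; 700 uM final copper sulfate induction, 20 hr, ambient temperature.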
# TDP1 cell noCPT – qHTS for Inhibitors of human tyrosyl-DNA phosphodiesterase 1 (TDP1): qHTS in cells in absence of CPT. Potency, µM (titrated, usually from 46.2 µM), inactives show at the top dose activity change, negative = growth inhibition, usual class: inhibitors. DT40 Tdp1-/- hTDP1 cells, no CPT, ATP luminescence, 48 h. 420,000 compounds, 15% hits; also: potency is read from the fitted curve at half-maximal effect; nearly all actives have a fitted effect of over 55% in size
#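 Luminescent ATP content (CellTiter-Glo) served as the growth readout. Knockout chicken DT40 cells expressing human TDP1 were exposed to compounds without camptothecin for a minimum 48 hr at 37 °C.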
# Numbers without * were called inactive; i = inactive; ? = inconclusive; nt = no result shown; ! = not active in a repeat. Unless noted, calls follow the shape of the dose curve; as a rule, active = well fitted curve in the direction sought with a large enough effect; inconclusive = small, poorly fitted or top-dose-only effect, or another doubt; inactive = no such curve, though single readings can be large; an effect the other way counts as inactive or inconclusive. Unless noted, % is scaled to controls: 0 for no effect and ±100 for the full control effect.
SMILES,VP16 counter,DT40 TDP1 CPT,LDHA block,IL1B secr inh,RORgamma inh,TDP1 cell noCPT
CCN(C(=O)C(C)S(=O)(=O)Cc1ccc(Cl)cc1Cl)c1ccccc1 (stereo not drawn),nt,nt,15,nt,nt,nt
O=C(CSc1nnc(-c2ccco2)c(-c2ccco2)n1)Nc1ccccc1,5%,?,10,-58*,15%,?
CC1CC=CC2C1C(=O)N(Cc1ccccc1)C2c1ccc(-c2ccc(N(C)C)cc2)cc1F (stereo not drawn),-7%,nt,nt,nt,40%,nt
COc1ccccc1NC(=O)CSC1=Nc2ccccc2C2=NC(CCC(=O)NCc3ccco3)C(=O)N12 (stereo not drawn),nt,15µM*,1,nt,nt,16µM*
Cc1cccc2cc(CN(C(=O)c3ccccc3)C(C)C)c(=O)[nH]c12,nt,nt,6,nt,nt,nt
Cn1c(=O)c2c(ncn2CCC(=O)Nc2cccc(F)c2)n(C)c1=O,nt,nt,5,nt,nt,nt
O=C(NCc1nc2ccccc2[nH]1)c1ccc2n[nH]nc2c1,nt,nt,0,nt,nt,nt
N=C1/C(=C/c2cccn2-c2ccc([N+](=O)[O-])cc2)C(=O)N=C2SC=CN12,-12%,-21%,-3,0,8%,?
N#Cc1ccc(Sc2ccc(Oc3cccc(Sc4ccc(C#N)c(C#N)c4)c3)cc2)cc1C#N,nt,nt,-2,nt,nt,nt
COc1ccc(N/N=C(\C#N)C(N)=O)cc1,19%,11%,-4,-15,15%,-1%
CSc1nc(=S)cc(C)[nH]1,-6%,18µM*,1,13,?,?
Cc1ccccc1N(C(=O)CCCC(=O)Nc1ccccn1)C(C(=O)NC1CCCC1)c1ccc(O)cc1 (stereo not drawn),2%,-10%,0,3,21%,?
Cc1cccc(C)c1-n1nnnc1C(c1ccnc2ccccc12)N1CCN(C(=O)OCc2ccccc2)CC1 (stereo not drawn),nt,?,-2,12,nt,16µM*
O=[N+]([O-])c1ccc(OCc2n[nH]c(=S)n2-c2ccccc2)cc1,?,12%,-6,15,0.32µM*,-1%
COc1ccccc1CNc1nc(NCc2ccccc2OC)c2sccc2n1,nt,12µM*,-11,-52*,nt,15µM*
COc1ccc(/C=C/C(=O)Oc2ccccc2C)cc1,nt,nt,2,nt,nt,nt
CC(Sc1nnc(-c2ccccc2)c(-c2ccccc2)n1)C(=O)NCC1CCCO1 (stereo not drawn),nt,?,3,-13,nt,23µM*
Cc1ccc(C23CC4CC(CC(C(=O)NC(C)C)(C4)C2)C3)cc1,-4%,?,-4,-20,38%,26µM*
Cc1ccc(CN(CCc2ccccc2)C(=O)CCl)s1,nt,nt,-6,nt,nt,nt
CC(C)NC(=O)C(C)c1ccc([N+](=O)[O-])cc1 (stereo not drawn),nt,nt,6,nt,nt,nt
Cc1ccc(NS(=O)(=O)c2ccc(Cl)c(C(=O)O)c2)cc1Cl,nt,nt,9,nt,nt,nt
CCc1cccc(NC(=O)COC(=O)c2cc([N+](=O)[O-])ccc2N2CCOCC2)c1,nt,?,1,3,nt,?
CCCCN(CCCC)S(=O)(=O)c1ccc(NC(=O)c2c(-c3ccccc3)noc2C)cc1,nt,21µM*,2,nt,nt,29µM*
O=C(Nc1ccc(OCc2ccccc2)cc1)c1ccc2ccccc2c1,nt,nt,4,nt,nt,nt
CC(C)(C)OC(=O)N1CCN(C(=O)c2ncn(Cc3ccccc3)c2C(=O)N2CCN(C(=O)OC(C)(C)C)CC2)CC1,nt,13%,-3,-4,nt,13%
SMILES,VP16 counter,DT40 TDP1 CPT,LDHA block,IL1B secr inh,RORgamma inh,TDP1 cell noCPT
CCOC(=O)C1CCN([C@H]2CS(=O)(=O)C[C@@H]2S(=O)(=O)c2ccccc2)CC1,nt,nt,-8,nt,nt,nt
Cc1cc(N)ccc1-c1ccc(N)cc1C,nt,nt,3,nt,nt,nt
CC1CC(=O)N(c2ccc(NCCc3ccc(O)cc3)c([N+](=O)[O-])c2)C1=O (stereo not drawn),-26%,16µM*,-5,-1,?,15µM*
CCN(CC)CCn1c(SCC(=O)NCCC2=CCCCC2)nc2c(sc3ccccc32)c1=O,-1%,?,-1,-60*,-16%,?
CSc1ccccc1NC(=O)C(C)N(C)CC(=O)N1CCN(Cc2ccccc2)CC1 (stereo not drawn),nt,?,?,2,nt,21µM*
O=C(NCc1cccnc1)C1(c2cccc(C(F)(F)F)c2)CCOCC1,nt,nt,10,nt,nt,nt
Cc1ccc(C(=O)OC(C)C(=O)NC(=O)NC2CC2)c(O)c1 (stereo not drawn),nt,nt,-8,nt,nt,nt
O=C(Cc1ccccc1Cl)Nc1nc2ccccc2[nH]1,?,-3%,-7,32,7.1µM*,?
O=C(Nc1ccc(-c2cn3cccnc3n2)cc1)c1ccccc1F,nt,?,-6,nt,nt,16µM*
O=C1OC(c2ccccc2)=C/C1=C\N1CCOCC1,17%,23µM*,2,-12,-29%,?
Cc1cc2n(CC(O)COc3ccc(Cl)cc3)c(=O)c3ccccc3n2n1 (stereo not drawn),nt,nt,2,nt,nt,nt
COc1ccc(NC(C)=O)cc1NC(=O)CCc1ncc(-c2ccccc2F)o1,nt,nt,13,nt,nt,nt
COc1ccc(C(=O)/C=C/c2ccc(OCC(=O)O)c(OC)c2)cc1F,nt,nt,11,nt,nt,nt
O=C(NC(=S)NCc1ccccc1)c1ccc(Br)o1,13µM*,nt,nt,nt,?,nt
CCOC(=O)C1=CCN(S(=O)(=O)c2ccc(Br)cc2)C1c1ccc(C)cc1 (stereo not drawn),nt,?,-7,7,nt,26µM*
CCOc1ccc(C(=O)Nc2nnc(SCC(=O)NCC3CCCO3)s2)cc1 (stereo not drawn),3.5µM*,-1%,-19,20,?,-4%
O=[N+]([O-])c1ccc(/C=N/Nc2nc(-c3ccccc3)c3cc(Br)ccc3n2)o1,4%,16µM*,-7,-22,2%,21µM*
CCN(CC)C(=O)c1sc2c(c1C)c(=O)n(Cc1ccccc1)c(=O)n2Cc1cc(C)ccc1C,nt,?,-2,nt,nt,?
CCNc1c(NC(=O)NCCc2ccccc2)c(=O)oc2ccccc12,nt,nt,6,nt,nt,nt
